LDHA inh: qHTS assay for inhibitors of human lactate dehydrogenase | purified LDHA, NADH/diaphorase-resazurin fluorescence; stronger effect = lower value | 0.15% of 480,000 active | activity change, % (values are at about 110 or 230 µM) | AID 1347041, 2019 | L-lactate dehydrogenase A chain (Homo sapiens), P00338; in the data active means activity change below about -30%; inconclusive means mostly about -25% to -30%
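Enzyme activity of human lactate dehydrogenase 5 (2 nM; 0.06 mM NADH, 0.2 mM pyruvate, 5 min, RT) is measured via a resazurin/diaphorase fluorescence readout of residual NADH.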
RGS4 inh: Inhibitors of Regulator of G Protein Signaling (RGS) 4: qHTS. Regulator of G-protein signaling 4 (Homo sapiens), P49798. Transcreener GDP fluorescence polarization, RGS4-accelerated GTP hydrolysis. Potency, µM (titrated, usually from 114 µM), most hits filed as inhibitors. 0.039% of 390,000 active. AID 504845, 2011; active means well fitted inhibition curve with a large enough effect; inconclusive means small, poorly fitted or top-dose-only effect; inactive means no such curve, though single readings can be large or run the other way; further: nearly all actives have a fitted effect of over 75% in size
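MLSMR compounds (23 nl, pin-transferred) preincubated 10 min at room temperature with a 500nM (2x) first reagent, then RGS4 at 900nM (2x) plus Transcreener GDP mix added; fluorescence polarization (620/688 nm) read before and after 90 min at 30 °C.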
D3 antag: qHTS of D3 Dopamine Receptor Antagonist: qHTS. D3R cells, DiscoveRx beta-arrestin luminescence, antagonist mode; stronger effect = lower value. max response, negative = inhibition, %. 2.5% of 360,000 active; in the data active means max response below about -50%; inconclusive means no clear call, values can overlap the other calls
Target sequence (P35462 whole entry, looked up): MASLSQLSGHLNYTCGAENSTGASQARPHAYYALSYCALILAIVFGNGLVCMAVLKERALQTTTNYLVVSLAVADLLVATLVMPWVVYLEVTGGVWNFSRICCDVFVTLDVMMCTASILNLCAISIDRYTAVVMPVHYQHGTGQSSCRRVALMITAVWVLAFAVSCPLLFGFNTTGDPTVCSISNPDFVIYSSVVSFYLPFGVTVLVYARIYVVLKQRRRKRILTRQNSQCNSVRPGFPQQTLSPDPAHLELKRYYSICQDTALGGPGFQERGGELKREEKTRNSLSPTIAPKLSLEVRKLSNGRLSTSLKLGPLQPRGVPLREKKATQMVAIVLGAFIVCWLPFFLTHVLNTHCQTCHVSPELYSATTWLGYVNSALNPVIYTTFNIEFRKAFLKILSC
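Cells expressing the human receptor were seeded at 1500 cells/well, incubated overnight at 37 degrees C in 5% CO2, then exposed to library compounds with dopamine controls for 90 minutes at 37 degrees C before luminescent detection.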
PI4K2A block: qHTS for small molecular inhibitors of PI4K2A. purified PI4K2A, ADP-Glo luminescence, 1 h; stronger effect = lower value. activity change, negative = inhibition, % at 76.9 µM. AID 1346378, 2018. Phosphatidylinositol 4-kinase type 2-alpha (Homo sapiens), Q9BTU6. 0.13% of 420,000 active; in the data active means activity change below about -50%; inconclusive means mostly about -30% to -49%
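In this quantitative HTS, ADP production by PI4K2A was quantified luminescently after 1 h at ambient temperature; 100 microM adenosine served as plate-quality control.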
Akt phos inh: HTS Assay for Inhibitors of Akt Phophorylation: Primary Screen; activity change, % for hits at 50 µM; AID 651550, 2012; 0.32% of 360,000 active; Neuro2A IGF-stimulated pAkt S473 HTRF, 20 min; stronger effect = lower value; in the data active means activity change below about -80%; inconclusive means mostly about -51% to -80%
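Neuro2A cells (4,500/well, DMEM with 0.5% FBS) were treated with compound at a single 50 µM final concentration, stimulated with 6 nM IGF for 20 min at 37 °C, and lysed. Phospho-Akt Ser473 was read by HTRF as 665/615 ratio ×10^4.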
D3 ag: qHTS of D3 Dopamine Receptor Agonist: qHTS; D(3) dopamine receptor (Homo sapiens), P35462; D3R DiscoveRx beta-arrestin cells, luminescence, 90 min; max activation, %; 0.58% of 410,000 active; AID 652048, 2013; in the data active means max activation above about 30%
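Agonist mode: compounds and dopamine controls were applied to plated cells for 90 min at 37 degrees C after an overnight attachment at 1500 cells/well. Luminescent read-out followed 30 - 60 minutes at room temperature with DiscoveRx detection reagent.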
Each line names hits and unclear results; the compound was inactive in the other large screens. Compounds with a hit are over-represented: about 2.8% of the library has one in this group of screens.

O=C(CNC(=O)Cn1ccc2ccccc2c1=O)NCCCN1CCN(c2cccc(Cl)c2)CC1	D3 antag -75
OCC[C@@H]1C[C@H](O)[C@@H](O)[C@]2(OCc3ccc(CO)cc32)O1	D3 antag -63.6 (no result: RGS4 inh)
O=C(CSc1nc2scc(-c3ccco3)c2c(=O)n1-c1ccccc1)N1CCOCC1	D3 ag 31
Cc1c(CCC(=O)NC2Cc3ccccc3C2)c(=O)oc2cc(O)ccc12	none (no result: RGS4 inh, D3 antag, PI4K2A block, Akt phos inh, D3 ag)
CC(C)/C(=N/O)c1ccc(OCCOc2ccc(/C(=N\O)C(C)C)cc2)cc1	none (no result: RGS4 inh, D3 antag, PI4K2A block, Akt phos inh, D3 ag)
O=C(c1cc2cc(F)ccc2[nH]1)N(Cc1ccco1)Cc1ccco1	none (no result: RGS4 inh, D3 antag, PI4K2A block, Akt phos inh, D3 ag)
O=C(CSc1oc(-c2ccccc2)nc1S(=O)(=O)c1ccccc1)c1ccccc1	D3 ag 53 (no result: D3 antag, Akt phos inh)
Cc1ccc(S(=O)(=O)NC(CC(=O)O)c2ccco2)cc1 (stereo not drawn)	none
CNC1=C(N(C(C)=O)c2ccc(Br)cc2)C(=O)c2ccccc2C1=O	none
O=C(CSc1nccn2nc(-c3ccccc3)cc12)N1CCN(c2ccccc2F)CC1	none (no result: RGS4 inh, D3 antag, PI4K2A block, Akt phos inh, D3 ag)
O=C(c1cccc(S(=O)(=O)N2CCOCC2)c1)N1CCN(C/C=C/c2ccccc2)CC1	D3 ag 31
CCN(CC)CCC(=O)Nc1c(C(=O)OC)[nH]c2ccc(C)cc12	none (no result: RGS4 inh, D3 antag, PI4K2A block, Akt phos inh, D3 ag)
COCc1cccc(-c2csc(C(C)(O)c3cccc(F)c3)n2)c1 (stereo not drawn)	D3 antag -89.6 (no result: RGS4 inh)
CCc1nc(N2CCN(C(=O)CN3CCN(C)CC3)CC2)c(C#N)c2c1COC(C)(C)C2	none (no result: RGS4 inh, D3 antag, PI4K2A block, Akt phos inh, D3 ag)
O=C(c1[nH]c(C(F)(F)F)nc1-c1ccccc1)N1CCN(c2cccc(C(F)(F)F)n2)CC1	D3 antag -55 (no result: RGS4 inh)
CCOc1ccc(-c2nc3c4c5c(sc4ncn3n2)COC(C)(C)C5)cc1	none (no result: RGS4 inh, D3 antag, PI4K2A block, Akt phos inh, D3 ag)
Nc1ccccc1SC(CC(=O)c1ccccc1)c1cccc([N+](=O)[O-])c1 (stereo not drawn)	D3 antag inconclusive (no result: RGS4 inh)
COc1cc(C(CCN2CCCC(C)C2)c2c(OC)cc(OC)c3c2OC(=O)CC3c2ccc(N(C)C)cc2)cc(OC)c1OC (stereo not drawn)	D3 antag -59
CC(C)c1ccc(-n2ccnc(NCc3ccc4c(c3)OCO4)c2=O)cc1	none (no result: RGS4 inh, D3 antag, PI4K2A block, Akt phos inh, D3 ag)
C=CCn1cccc(/C=C/C(=O)c2ccc(C(C)(C)C)cc2)c1=S	RGS4 inh inconclusive, D3 antag -60
COc1ccc(NC(=O)CN2CCc3ccccc3C2)cc1	D3 antag -80
COc1ccc(NC(=O)C(C)n2nc(-c3ccc(C)cc3)c3c(c2=O)CCCC3)cc1 (stereo not drawn)	none (no result: RGS4 inh, D3 antag, PI4K2A block, Akt phos inh, D3 ag)
O=C1C(=Cc2ccco2)CCC1=Cc1ccco1	RGS4 inh inconclusive, PI4K2A block -59
CCCCc1cc2cc(C(=O)Nc3ccc(C)cc3)ccc2nc1Cl	none (no result: RGS4 inh, D3 antag, PI4K2A block, Akt phos inh, D3 ag)
Cc1nn(Cc2ccccc2)c(C)c1NC(=O)CSc1nc(C2CC2)nc2c1cnn2-c1ccccc1	Akt phos inh -114.0%
CCCOc1ccc(NC(=O)Cc2ccc(OC)cc2)c2cccnc12	none (no result: RGS4 inh, D3 antag, PI4K2A block, Akt phos inh, D3 ag)
Cc1cc(N2C(=O)CC(N3CCN(c4ccc(C(=O)c5cccs5)cc4)CC3)C2=O)no1 (stereo not drawn)	D3 antag -52
CCN1CCc2nc(SCC(=O)Nc3ccc(OC)cc3)c(C#N)cc2C1	D3 antag -70
CC(C)NCCOCCOc1ccccc1	none (no result: RGS4 inh, D3 antag, PI4K2A block, Akt phos inh, D3 ag)
COc1ccc(NC(=O)C2CCCN(C(=O)Nc3ccc(OC)cc3)C2)cc1 (stereo not drawn)	none
Cc1ccc(S(C)=O)cc1-n1c(=O)n(Cc2ccccc2)c(=O)c2[nH]cnc21 (stereo not drawn)	D3 antag -104
CCCCOC(=O)Nc1ccc(OC)cc1S(=O)(=O)N1CCOCC1	Akt phos inh -110%
CC(C)(C)S(=O)N1Cc2cc(C(=O)O)nc(-c3cccc(-c4cc5ccccc5o4)c3)c2[C@H]1CCO (stereo partly drawn)	LDHA inh -32 (no result: RGS4 inh)
Brc1ccc(-c2cn3nc4c(nc3n2)CCCC4)cc1	none
CCNC(=O)C1CCCN(C(=O)c2ccc(OC)cc2)CC1 (stereo not drawn)	none (no result: RGS4 inh)
CC(=O)c1ccc(S(=O)(=O)NCC(=O)N2CCN(C/C=C/c3ccccc3)CC2)cc1	D3 ag 43
